# A selection: hits, their analogues and other compounds. The true share with any hit is near 2.5%.
# Cruzain noTriton: blocks cruzain activity in detergent-free assay | purified cruzain, Z-FR-AMC fluorescence, no detergent | 200,000 compounds, 2.3% hits | AID 1476 | Potency, µM, inactives show max response, negative = inhibition, actives largely listed as inhibitors | P25779;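 also: plate controls were enzyme without inhibitor for no effect and buffer without enzyme for full effect; nearly all actives have a fitted effect of over 40% in size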
# Target sequence (P25779 123-467 limits assumed): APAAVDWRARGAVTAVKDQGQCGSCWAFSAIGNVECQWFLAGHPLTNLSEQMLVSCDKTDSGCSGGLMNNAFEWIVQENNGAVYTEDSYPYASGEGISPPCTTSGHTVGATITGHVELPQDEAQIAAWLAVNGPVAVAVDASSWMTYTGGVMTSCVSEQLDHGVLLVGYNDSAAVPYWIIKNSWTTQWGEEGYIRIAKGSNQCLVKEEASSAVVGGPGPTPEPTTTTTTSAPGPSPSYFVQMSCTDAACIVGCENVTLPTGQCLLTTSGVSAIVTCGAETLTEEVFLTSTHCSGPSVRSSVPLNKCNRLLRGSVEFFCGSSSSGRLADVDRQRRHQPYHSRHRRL
#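 Purified cruzain at 1.5 nM, pre-incubated 15 min with compound at room temperature in 100 mM sodium acetate pH 5.5, 5 mM DTT, 0.00005% Triton X-100. Reaction started with 2 uM Z-FR-AMC; AMC fluorescence increase over 60 s gives rate.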
# Cruzain Triton: inhibitors of Trypanosoma cruzi cruzain with detergent. P25779. purified cruzain, Z-FR-AMC fluorescence, 0.01% Triton. Potency, µM, for the others: max response, negative = inhibition, hits mostly inhibitors. 200,000 compounds, 0.43% hits;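 also: plate controls were neutral wells for no effect and buffer without enzyme for full effect; nearly all actives have a fitted effect of over 40% in size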
#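 15 min RT preincubation of 1.5 nM cruzain with compound, then 2 uM Z-FR-AMC added; kinetic AMC fluorescence, 60 s delta. Triton X-100 0.01%, pH 5.5.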
# The depositor's hits bear a star; ? = inconclusive; ! = a repeat was not active. Calls follow the shape of the dose curve; as a rule, active = well fitted curve in the direction sought with a large enough effect; inconclusive = small, poorly fitted or top-dose-only effect, or another doubt; inactive = no such curve, though single readings can be large; an effect the other way counts as inactive or inconclusive. Potency is read from the fitted curve at half-maximal effect.
SMILES,Cruzain noTriton,Cruzain Triton
CCN(CC)c1ccc(/C=N/N=C(c2ccccc2)c2ccccc2)c(O)c1,25.1µM*,-5.3%
Cc1ccc2[nH]c3c(NCCCN4CCCC4=O)ncnc3c2c1,-23.9%,-24.4%
Nc1nc(CC(=O)O)cs1,-9.5%,7.5%
O=C(COC(=O)CCC1CCCC1)Nc1ccc(Cl)cn1,-8.6%,4.2%
O=C(CNC(=O)/C(=C/c1ccccc1)NC(=O)c1ccc(Br)cc1)OCc1ccccc1,-20.4%,?
CN1CCc2nc3sc(C(=O)Nc4ccccc4C(F)(F)F)c(N)c3cc2C1,-15.3%,-8.6%
Oc1ccc(Nc2nc(-c3cccs3)cs2)cc1,-26.9%,1.2%
COC(=O)c1ccccc1NC(=O)CSc1nc(=O)cc(N)n1-c1ccccc1,-1.2%,25.1µM*
COc1cccc2c1Oc1ncccc1N(c1ccc(C(=O)NCc3ccccc3Cl)s1)C2,25.1µM*,-25.0%
CCOC(=O)CSc1nnc([C@H](Cc2ccccc2)NC(=O)OC(C)(C)C)o1,-9.9%,-3.8%
CC1=Nc2cc(C(=O)NC3CCCC3)ccc2Sc2ccc(Cl)cc21,?,-3.0%
CCOC(=O)c1sc(-n2[nH]c(C)cc2=O)nc1C,11.7%,?
CC(C)COc1ccc(C(=O)Nc2nnc(S(=O)(=O)N(C)Cc3ccco3)s2)cc1,?,-5.3%
COc1cc(Cl)c(C)cc1NC(=O)Cn1cc(S(=O)(=O)N2CCN(c3ccccc3F)CC2)c2ccccc2c1=O,-25.7%,-2.7%
CC(NC(=O)OCc1ccccc1)C(=O)Oc1cc2oc(=O)cc(-c3ccccc3)c2cc1Cl (stereo unspecified),?,22.4µM*
CCOC(=O)c1c(-c2ccc(OCC)cc2)csc1NC(=O)CCN1C(=O)c2ccccc2C1=O,?,-3.9%
CCCCCn1c(=O)[nH]c2cc(C(=O)N3CCN(c4cccc(C)c4)C(C)C3)ccc2c1=O (stereo unspecified),-0.9%,-3.2%
COc1cc(C)ccc1OCCOc1c(Cl)cc(Cl)cc1Cl,-0.8%,-1.4%
Cc1cccc(NC(=O)Cn2nc(-c3ccccc3)c3cnc4ccccc4c32)c1,-10.3%,-1.9%
Cc1noc2ncc(C(=O)c3cc(F)ccc3O)cc12,-5.5%,0.8%
COc1cc(OC)c2c(-c3cccc(/C=C/c4ccc(F)cc4)c3)cc(=O)oc2c1,10µM*,3.4%
CCOC(=O)C1(N(CC)CC)Sc2cc(C)ccc2NC1=O (stereo unspecified),-0.6%,-7.9%
Cc1ccc(NC(=O)C(=O)c2cc(C)n(-c3ccc(F)cc3)c2C)cc1C,0.6%,-2.7%
O=c1[nH]c(/C(Cl)=C/c2c(F)cccc2Cl)nc2cc(Cl)ccc12,?,-3.8%
Clc1ccc(NCc2nc3ccccc3n2CCOc2ccccc2)cc1,-7.2%,-7.0%
SMILES,Cruzain noTriton,Cruzain Triton
CCc1nnc(NC(=O)c2ccc(S(=O)(=O)N3CCCCCC3)cc2)s1,12.6µM*,4.1%
Cc1cc(C)cc(C(=O)Nc2ccc(-c3nc4ncccc4o3)cc2)c1,-3.2%,-3.6%
CCCCN(CC)C(=O)c1nn(C)c2c1CSc1ccccc1-2,-19.9%,5.1%
CCOc1cccc(NC(=O)C2CC(=O)N(C)C(=Nc3ccc(F)cc3)S2)c1 (stereo unspecified),?,-13.0%
CCOC(=O)Nc1ccc2c(c1)Nc1ccccc1S2,25.1µM*,-11.3%
CCN1CCc2nc(NC(=O)C(c3ccccc3)c3ccccc3)sc2C1,-7.4%,-0.1%
CCCN(C(=O)COc1cc(=O)n(CC)c2ccccc12)c1ccc(C(C)C)cc1,?,-6.5%
O=C(O)CCCCn1cnc2c(=S)nc[nH]c21,-2.3%,3.6%
Cc1cc(C)c(-c2cc(NC(=O)CSc3nncn3C)n(-c3ccccc3)n2)cc1C,?,-2.5%
CCC(=O)N1c2ccc(C)cc2C2=NNC(=S)NC21O (stereo unspecified),0.631µM*,?
CCn1c(NC(=O)Nc2cccc(C)c2C)cc2sccc21,25.1µM*,-1.5%
CC(Cc1ccc(O)c(O)c1)(NN)C(=O)O (stereo unspecified),-3.4%,3.7%
CNC(=O)c1[nH]cnc1C(=O)Nc1ccc(C)cc1,-12.2%,-1.5%
Cc1cc(NC(=O)c2ccc(F)cc2)ccc1-c1cc2ccccc2oc1=O,5.3%,-2.2%
CCOc1cc(/C=N\NC(=O)Cn2nc([N+](=O)[O-])cc2C)ccc1OCc1cccc2ccccc12,12.6µM*,-1.5%
CC1=NCCc2c1[nH]c1cc(O)ccc21,12.6µM*!,28.2µM*!
Cc1cccc(C)c1NC(=O)CCCn1c(=O)c2cccn2c2ccccc21,?,-13.6%
O=C(NCCc1ccc(Cl)cc1)c1ccc2c(c1)N(Cc1ccccc1)C(=O)CS2,31.6µM*,0.3%
COCCNC(=S)NCCCNc1nc2cc3c(cc2cc1C#N)OCO3,?,17.8µM*
COCCOC(=O)c1ccccc1C(=O)OCCOC,1.5%,6.3%
CCOc1ccc(N(Cc2cc3cc(C)ccc3[nH]c2=O)C(=O)c2cccc(Cl)c2)cc1,-17.1%,-2.8%
COc1ccc2c(c1)Cc1cc(N=[N+]([O-])c3ccc4c(c3)Cc3cc(OC)ccc3-4)ccc1-2,-9.6%,-0.2%
Cc1ccc(NC(=O)c2nc[nH]c2C(=O)Nc2ccc(C)cc2)cc1,7.94µM*,3.3%
Nc1cc2c(nc3c4ccccc4c(N)cc3[n+]2-c2cccc3ccccc23)c2ccccc12 (tested in a mixture with another compound),1.26µM*,0.3%
COc1ccc(N2CCN(C(=O)C3CCN(S(=O)(=O)c4cccc5nonc45)CC3)CC2)cc1,?,-2.6%
SMILES,Cruzain noTriton,Cruzain Triton
COc1cccc(N2CCN(CC(=O)Nc3nnc(-c4ccccc4)s3)CC2)c1,25.1µM*,-2.2%
CC(=O)Nc1cccc(-c2csc(Nc3ccc(C)cn3)n2)c1,8.6%,-18.6%
CC1(c2ccccc2)CC(C)(C)N2C(=O)/C(=C3\SC(=S)NC3=O)c3cccc1c32 (stereo unspecified),7.94µM*,-9.8%
Cc1nc(NC(=O)c2ccccc2)sc1-c1csc(Nc2ccc(F)cc2)n1,15.8µM*,-2.8%
O=C(NCCCN1CCN(c2ccccc2)CC1)c1ccc2nc(CCc3ccccc3)oc2c1,-2.4%,-0.8%
CCN(CC)S(=O)(=O)c1cccc(C(=O)OCC(=O)Nc2ccc3c(c2)c2ccccc2n3CC)c1,7.94µM*,-4.2%
CCOC(=O)c1sc(-c2ccc(Br)cc2)cc1N,-2.1%,-5.6%
COc1ccc2c(c1)c(CC(=O)Nc1ccccc1OC)c(C)n2C(=O)c1ccc(Cl)cc1,15.8µM*,-6.4%
CCN1CCc2nc(NC(=O)CC(c3ccccc3)c3ccccc3)sc2C1,31.6µM*,0.1%
O=C1C2CCCN2c2ccc(S(=O)(=O)N3CCOCC3)cc2N1Cc1ccccc1F (stereo unspecified),6.7%,-2.7%

# High-throughput results as filed in PubChem BioAssay.
